# Measured values: article PMC7862700, “An all-to-all approach to the identification of sequence-specific readers for epigenetic DNA modifications on cytosine”
# Columns and labels:
# Test in all cases: DAPPL (digital affinity profiling via proximity ligation, sequencing); 10 mM Tris-HCl pH 7.5, 50 mM NaCl, 1 mM DTT, 4% glycerol, room temperature, 30 min; GST-TFs on glutathione beads, 16-mer random dsDNA library, 0.1% formaldehyde crosslink after washing; high values mean tight binding
# Conditions in all cases: protein: recombinant; tags: N-terminal GST; dsDNA, one strand shown
# ERF = target: T1, ERF (Homo sapiens, UniProt P50548 1-548)
# T1 sequence: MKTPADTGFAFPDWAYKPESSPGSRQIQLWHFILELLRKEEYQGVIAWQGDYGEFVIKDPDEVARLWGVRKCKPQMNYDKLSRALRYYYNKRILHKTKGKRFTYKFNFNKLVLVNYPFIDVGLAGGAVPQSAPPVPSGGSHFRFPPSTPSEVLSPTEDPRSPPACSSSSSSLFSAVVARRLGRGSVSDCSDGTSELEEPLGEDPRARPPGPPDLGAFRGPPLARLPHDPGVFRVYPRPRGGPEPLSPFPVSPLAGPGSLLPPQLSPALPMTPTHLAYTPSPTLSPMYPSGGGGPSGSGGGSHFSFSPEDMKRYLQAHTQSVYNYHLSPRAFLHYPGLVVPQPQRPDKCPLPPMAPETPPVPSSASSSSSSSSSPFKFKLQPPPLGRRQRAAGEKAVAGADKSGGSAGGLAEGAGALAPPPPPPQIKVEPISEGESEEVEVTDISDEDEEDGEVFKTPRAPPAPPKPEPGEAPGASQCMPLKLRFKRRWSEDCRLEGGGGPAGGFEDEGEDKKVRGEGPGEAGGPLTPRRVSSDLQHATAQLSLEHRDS
# Outline: (§1)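 A tag-only sample was pooled with DNA-barcoded human transcription factors that had been expressed in yeast as GST fusions and captured on glutathione beads. The pools were incubated for 30 min at room temperature with 200 nmole of a random double-stranded 16-mer DNA library in Tris/NaCl/DTT/glycerol buffer, then washed, crosslinked with 0.1% formaldehyde, proximity-ligated (BsaI/T4 ligase, 1 h, 37 °C), PCR-amplified and sequenced on an Illumina NextSeq500. Binding signal is each hexamer's read frequency for a factor divided by its frequency for the tag-only sample.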
# ETV3L = target: T2, ETV3L (Homo sapiens, UniProt Q6ZN32 1-361)
# T2 sequence: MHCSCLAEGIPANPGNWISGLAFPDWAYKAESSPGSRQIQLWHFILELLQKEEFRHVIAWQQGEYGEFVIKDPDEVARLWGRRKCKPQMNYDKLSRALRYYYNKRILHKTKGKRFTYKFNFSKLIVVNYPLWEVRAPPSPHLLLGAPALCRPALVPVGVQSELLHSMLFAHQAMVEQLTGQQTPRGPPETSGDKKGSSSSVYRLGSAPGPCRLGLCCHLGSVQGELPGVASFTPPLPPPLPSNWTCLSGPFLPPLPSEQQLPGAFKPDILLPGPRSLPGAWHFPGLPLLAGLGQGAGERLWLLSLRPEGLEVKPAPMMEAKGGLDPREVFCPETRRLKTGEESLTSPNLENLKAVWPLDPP
# Outline: as §1
# ETS2 = target: T3, ETS2 (Homo sapiens, UniProt P15036 1-469)
# T3 sequence: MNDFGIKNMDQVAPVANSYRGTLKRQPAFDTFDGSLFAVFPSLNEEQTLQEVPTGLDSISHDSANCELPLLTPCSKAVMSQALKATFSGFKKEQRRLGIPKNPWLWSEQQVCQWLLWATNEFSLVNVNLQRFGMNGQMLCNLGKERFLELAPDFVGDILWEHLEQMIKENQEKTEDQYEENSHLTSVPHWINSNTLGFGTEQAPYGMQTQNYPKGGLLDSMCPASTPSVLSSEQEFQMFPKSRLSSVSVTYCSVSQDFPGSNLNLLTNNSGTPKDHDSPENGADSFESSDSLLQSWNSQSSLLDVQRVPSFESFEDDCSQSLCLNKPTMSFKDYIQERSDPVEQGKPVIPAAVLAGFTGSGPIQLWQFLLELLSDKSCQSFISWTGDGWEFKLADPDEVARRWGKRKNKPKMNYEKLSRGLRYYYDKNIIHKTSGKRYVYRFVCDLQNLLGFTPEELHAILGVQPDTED
# Outline: as §1
# SPDEF = target: T4, SPDEF (Homo sapiens, UniProt O95238 1-335)
# T4 sequence: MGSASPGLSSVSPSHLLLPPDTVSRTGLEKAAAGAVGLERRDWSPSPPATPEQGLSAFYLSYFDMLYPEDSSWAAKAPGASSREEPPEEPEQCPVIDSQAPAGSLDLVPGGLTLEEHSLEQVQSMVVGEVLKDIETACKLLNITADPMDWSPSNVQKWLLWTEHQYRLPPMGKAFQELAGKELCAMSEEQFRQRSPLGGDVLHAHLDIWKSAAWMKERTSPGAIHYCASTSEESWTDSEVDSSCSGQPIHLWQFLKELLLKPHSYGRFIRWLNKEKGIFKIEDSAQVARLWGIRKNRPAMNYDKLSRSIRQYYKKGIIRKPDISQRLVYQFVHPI
# Outline: as §1
# ETV7 = target: T5, ETV7 (Homo sapiens, UniProt Q9Y603 1-341)
# T5 sequence: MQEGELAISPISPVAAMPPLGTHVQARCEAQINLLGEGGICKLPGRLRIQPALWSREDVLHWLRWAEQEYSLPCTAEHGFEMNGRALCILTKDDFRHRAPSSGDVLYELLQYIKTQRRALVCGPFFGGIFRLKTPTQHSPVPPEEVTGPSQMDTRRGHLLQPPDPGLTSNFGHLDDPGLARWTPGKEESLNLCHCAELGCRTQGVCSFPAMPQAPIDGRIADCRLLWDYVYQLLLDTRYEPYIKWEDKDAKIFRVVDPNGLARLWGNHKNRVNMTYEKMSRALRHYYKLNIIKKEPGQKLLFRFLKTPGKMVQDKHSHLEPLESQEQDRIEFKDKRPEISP
# Outline: as §1
# ELF5 = target: T6, ELF5 (Homo sapiens, UniProt Q9UKW6-2 1-255)
# T6 sequence: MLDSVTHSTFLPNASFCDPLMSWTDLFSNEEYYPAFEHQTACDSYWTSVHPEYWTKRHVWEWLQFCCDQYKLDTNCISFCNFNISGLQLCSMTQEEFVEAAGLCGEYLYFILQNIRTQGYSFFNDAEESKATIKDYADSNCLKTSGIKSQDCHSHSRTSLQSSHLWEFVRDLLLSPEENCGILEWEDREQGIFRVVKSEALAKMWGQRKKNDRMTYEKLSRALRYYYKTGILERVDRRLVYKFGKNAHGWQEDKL
# Outline: as §1
# ETV3 = target: T7, ETV3 (Homo sapiens, UniProt P41162-2 1-143)
# T7 sequence: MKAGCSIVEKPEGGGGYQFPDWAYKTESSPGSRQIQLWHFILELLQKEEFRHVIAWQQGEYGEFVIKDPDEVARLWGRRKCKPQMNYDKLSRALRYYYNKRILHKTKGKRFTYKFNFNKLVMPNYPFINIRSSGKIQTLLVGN
# Outline: as §1
# ETV6 = ETV6 (Homo sapiens, UniProt P41212 1-452)
# Outline: as §1
# Sequence of ETV6 (P41212 whole entry): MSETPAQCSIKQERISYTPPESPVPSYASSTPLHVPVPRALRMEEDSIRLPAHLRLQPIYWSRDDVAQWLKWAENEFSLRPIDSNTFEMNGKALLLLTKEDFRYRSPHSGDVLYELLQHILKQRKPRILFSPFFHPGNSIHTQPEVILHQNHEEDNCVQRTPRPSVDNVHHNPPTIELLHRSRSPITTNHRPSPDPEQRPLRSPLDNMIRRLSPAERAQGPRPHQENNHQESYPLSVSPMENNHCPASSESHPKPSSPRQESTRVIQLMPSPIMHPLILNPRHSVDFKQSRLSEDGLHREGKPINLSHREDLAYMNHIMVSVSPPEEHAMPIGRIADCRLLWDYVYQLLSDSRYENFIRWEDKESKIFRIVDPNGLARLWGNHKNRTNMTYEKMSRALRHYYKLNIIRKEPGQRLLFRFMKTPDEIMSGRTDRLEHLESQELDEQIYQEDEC
sequence,measurement,setting,value
AACCAC,binding signal,ERF,"1.18 fold enrichment (6-mer frequency, TF over GST control)"
same,binding signal,ETV3L,"1.16 fold enrichment (6-mer frequency, TF over GST control)"
same,binding signal,ETS2,"1.14 fold enrichment (6-mer frequency, TF over GST control)"
same,binding signal,SPDEF,"1.08 fold enrichment (6-mer frequency, TF over GST control)"
same,binding signal,ETV7,"1.03 fold enrichment (6-mer frequency, TF over GST control)"
same,binding signal,ELF5,"1.13 fold enrichment (6-mer frequency, TF over GST control)"
same,binding signal,ETV3,"1.17 fold enrichment (6-mer frequency, TF over GST control)"
same,binding signal,ETV6,"1.19 fold enrichment (6-mer frequency, TF over GST control)"
TGCTTA,binding signal,ERF,"1.1 fold enrichment (6-mer frequency, TF over GST control)"
same,binding signal,ETV3L,"1.09 fold enrichment (6-mer frequency, TF over GST control)"
same,binding signal,ETS2,"1.1 fold enrichment (6-mer frequency, TF over GST control)"
same,binding signal,SPDEF,"1.18 fold enrichment (6-mer frequency, TF over GST control)"
same,binding signal,ETV7,"1.12 fold enrichment (6-mer frequency, TF over GST control)"
same,binding signal,ELF5,"1.03 fold enrichment (6-mer frequency, TF over GST control)"
same,binding signal,ETV3,"1.18 fold enrichment (6-mer frequency, TF over GST control)"
same,binding signal,ETV6,"1.1 fold enrichment (6-mer frequency, TF over GST control)"
CTGATC,binding signal,ERF,"1.52 fold enrichment (6-mer frequency, TF over GST control)"
same,binding signal,ETV3L,"1.36 fold enrichment (6-mer frequency, TF over GST control)"
same,binding signal,ETS2,"1.42 fold enrichment (6-mer frequency, TF over GST control)"
same,binding signal,SPDEF,"1.33 fold enrichment (6-mer frequency, TF over GST control)"
same,binding signal,ETV7,"1.35 fold enrichment (6-mer frequency, TF over GST control)"
same,binding signal,ELF5,"1.32 fold enrichment (6-mer frequency, TF over GST control)"
same,binding signal,ETV3,"1.36 fold enrichment (6-mer frequency, TF over GST control)"
same,binding signal,ETV6,"1.23 fold enrichment (6-mer frequency, TF over GST control)"
GTCACA,binding signal,ERF,"1.11 fold enrichment (6-mer frequency, TF over GST control)"
same,binding signal,ETV3L,"1.08 fold enrichment (6-mer frequency, TF over GST control)"
same,binding signal,ETS2,"1.14 fold enrichment (6-mer frequency, TF over GST control)"
same,binding signal,SPDEF,"1.08 fold enrichment (6-mer frequency, TF over GST control)"
same,binding signal,ETV7,"1.09 fold enrichment (6-mer frequency, TF over GST control)"
same,binding signal,ELF5,"1.06 fold enrichment (6-mer frequency, TF over GST control)"
same,binding signal,ETV3,"1.01 fold enrichment (6-mer frequency, TF over GST control)"
same,binding signal,ETV6,"1.06 fold enrichment (6-mer frequency, TF over GST control)"
CTTTCG,binding signal,ERF,"1.23 fold enrichment (6-mer frequency, TF over GST control)"
same,binding signal,ETV3L,"1.29 fold enrichment (6-mer frequency, TF over GST control)"
same,binding signal,ETS2,"1.32 fold enrichment (6-mer frequency, TF over GST control)"
same,binding signal,SPDEF,"1.22 fold enrichment (6-mer frequency, TF over GST control)"
same,binding signal,ETV7,"1.3 fold enrichment (6-mer frequency, TF over GST control)"
same,binding signal,ELF5,"1.26 fold enrichment (6-mer frequency, TF over GST control)"
same,binding signal,ETV3,"1.16 fold enrichment (6-mer frequency, TF over GST control)"
same,binding signal,ETV6,"1.23 fold enrichment (6-mer frequency, TF over GST control)"
ACCCCG,binding signal,ERF,"1.26 fold enrichment (6-mer frequency, TF over GST control)"
same,binding signal,ETV3L,"1.33 fold enrichment (6-mer frequency, TF over GST control)"
same,binding signal,ETS2,"1.25 fold enrichment (6-mer frequency, TF over GST control)"
same,binding signal,SPDEF,"1.15 fold enrichment (6-mer frequency, TF over GST control)"
same,binding signal,ETV7,"1.02 fold enrichment (6-mer frequency, TF over GST control)"
same,binding signal,ELF5,"1.21 fold enrichment (6-mer frequency, TF over GST control)"
same,binding signal,ETV3,"1.11 fold enrichment (6-mer frequency, TF over GST control)"
same,binding signal,ETV6,"1.16 fold enrichment (6-mer frequency, TF over GST control)"
CGCCGA,binding signal,ERF,"1.34 fold enrichment (6-mer frequency, TF over GST control)"
same,binding signal,ETV3L,"1.21 fold enrichment (6-mer frequency, TF over GST control)"
same,binding signal,ETS2,"1.22 fold enrichment (6-mer frequency, TF over GST control)"
same,binding signal,SPDEF,"1.15 fold enrichment (6-mer frequency, TF over GST control)"
same,binding signal,ETV7,"1.05 fold enrichment (6-mer frequency, TF over GST control)"
same,binding signal,ELF5,"1.1 fold enrichment (6-mer frequency, TF over GST control)"
same,binding signal,ETV3,"1.16 fold enrichment (6-mer frequency, TF over GST control)"
same,binding signal,ETV6,"1.16 fold enrichment (6-mer frequency, TF over GST control)"
